Results filed as inconclusive are left out. A number with no mark means an inactive call. Calls follow the shape of the dose curve; as a rule, active = well fitted activation curve with a large enough effect; inconclusive = small, poorly fitted or top-dose-only effect; inactive = flat fitted curve, though single readings scatter.
Assay: Primary redox qHTS assay for identification of artifact compounds. (AID 1845223)
Details: Amplex Red/HRP redox cycling with DTT, fluorescence; series mostly up to 53.8 µM; redox activity (% of DA3003): at the top concentration
Source text: PI: Alexander Tropsha Ph.D.
UNC Eshelman School of Pharmacy
University of North Carolina, Chapel Hill, North Carolina
Hits from high-throughput screening (HTS) of chemical libraries are often false positives due to their interference with the assay detection technology. In response to this problem, we generated the largest publicly available library of chemical liabilities and developed a free webtool to predict HTS artifacts, both of which are described herein. More specifically, we generated, curated, and integrated HTS datasets for thiol reactivity, redox activity, and luciferase (firefly and nano) activity. Using these curated datasets, we developed and validated several Quantitative Structure-Interference Relationship (QSIR) models to predict nuisance behavior. […] These models were employed for virtual profiling of the National Center for Advancing Translational Science's (NCATS) in-house library, and 256 compounds for each assay were selected for the experimental validation of nuisance behavior. The BA for these external predictions ranged from 58 to 78% for compounds within the applicability domains of the models. […] The models developed in this study, along with aggregation models previously developed by our group (SCAM Detective) were implemented in "Liability Predictor," an online tool which may be used as part of chemical library design or for triaging HTS hits. Both the models and the curated datasets are publicly available at https://liability.mml.unc.edu/.
SEQUENCE No. (e.g., 1, 2, 3, etc.); […] (e.g., Cells, Incubation, Reagent, etc.); VALUE; DESCRIPTION.
1; Reagent; 3 uL; Amplex Red and HRP mixture.
2; Compounds and control; 16 nL; Kalypsis pin tool (Wako USA) equipped with a 1536-well pin head. […]
6; Detection; Fluorescence, ViewLux microplate reader, 525 nm excitation, 598 nm emission.
NOTES (numbers refer to Sequence numbers above)
1. 3 uL of a mixture containing Amplex Red (25 uM final concentration) and horseradish peroxidase (HRP; 250 mU/mL final concentration) in assay buffer (HBSS) was dispensed into all wells of a 1536-well assay plate (solid-bottom black plate; Greiner Bio One, Monroe, NC).
2. A Wako Pin-tool (Wako Automation, Richmond, VA) was used to transfer 16 nL of compounds (consisting of 7-plates in qHTS format, final concentration range 18.3 nM to 114 uM) or control DA3003 (final concentration range 1.22 nM to 40 uM).
3. 15 min. incubation at room temperature protected from light.
4. 1 uL of DTT (prepared fresh; final concentration 250 uM) was dispensed for a final assay volume of 4 uL.
5. Plates were centrifuged (121xg, 15 seconds) and incubated for 30 minutes at room temperature protected from light.
6. Samples were read for fluorescence (Ex/Em = 525(20)/598(25) nm) on a ViewLux CCD imager (PerkinElmer). Data were normalized to DMSO (0% activity) and DA3003 (10 uM final concentration; 100% activity) and the resulting percent inhibition data were fitted to a 4-parameter Hill equation using NCATS in-house software.

Going from `Cn1cc(CCn2cnc(-c3cnn(C)c3)c2-c2ccc(C#N)cc2)cn1` to `Cc1nnc(-c2ccc3occ(-c4ccc(S(C)=O)cc4)c3c2)o1` (stereo not given), the “redox activity (% of DA3003)” value rises from -2.65% to 8.34%.

Compared with `CC[C@@H]1C(=O)O[C@]23C=C[C@@H]4C(C(=O)OC)=CO[C@H](O[C@@H]12)[C@@H]43`, `CC(=O)C1CCC(=O)N1Cc1ccccc1` (stereo not given) is higher in “redox activity (% of DA3003)” value: -9.6% for the first, -6.67% for the second.

Going from `CCOC(=O)CSc1nc2c(sc3ccccc32)c(=O)n1CCCN1CCCC1` to `CCCCC(=O)N1c2ccccc2NC2=C(C(=O)CCC2)C1c1ccccc1Cl` (stereo not given), the “redox activity (% of DA3003)” value rises from 3.07% to 15.3%.

Compared with `CNC(C)C(=O)NC(C(=O)N1CCCC1C(=O)Nc1cccc2ncccc12)C(C)C` (stereo not given), `Cc1oc(S(=O)(=O)N2CCCCC2)cc1NC(=O)Nc1ccccc1` is lower in “redox activity (% of DA3003)” value: 6.68% for the first, -5.87% for the second.

First: COc1ccc(C2(O)c3ccccc3NC(=O)C2OC)cc1 (stereo not given)
Second: COc1cccc(Cn2ncc3c4sc(S(C)=O)cc4n(C)c3c2=O)c1 (stereo not given)
The “redox activity (% of DA3003)” value of the first is lower: 5.22% for the first, 5.26% for the second.

Going from `O=S(=O)(O)c1ccc(Nc2ncnc3c2ncn3[C@@H]2O[C@H](CO)[C@@H](O)[C@H]2O)cc1` to `CSCC1OC(n2cnc3c(=O)[nH]cnc32)C(O)C1O` (stereo not given), the “redox activity (% of DA3003)” value falls from -0.638% to -8.17%.

Going from `Cc1ccccc1-c1cc(N2CCN(C)CC2)ncc1N(C)C(=O)C(C)(C)c1cc(C(F)(F)F)cc(C(F)(F)F)c1` to `FC(F)(F)c1nnc2c(Sc3ccccc3)nc3ccc(Cl)cc3n12`, the “redox activity (% of DA3003)” value rises from -1.1% to -0.456%.

Compared with `Cc1ccc2nc(NC(=O)CSc3nc4c(c(=O)n3-c3ccc(F)cc3)SCC4)sc2c1`, `O=C(Nc1ccc(N2CCC(C(=O)N3CCOCC3)CC2)cc1)c1cnc(Oc2ccccc2)nc1` is higher in “redox activity (% of DA3003)” value: -7.31% for the first, -0.423% for the second.

Going from `O=C(O)/C=C/c1ccc2occc2c1O[C@@H]1O[C@H](CO)[C@@H](O)[C@H](O)[C@H]1O` to `C=CC(C)(O)CC/C=C(\C)COC1O[C@H](CO)[C@@H](O)[C@H](O)[C@H]1O` (stereo not given in full), the “redox activity (% of DA3003)” value falls from -15.8% to -17.4%.

Going from `CC1(O)CCC2C(C3C1CCC3(C)O)C2(C)C` (stereo not given) to `CC1(C)C[C@@H]2[C@H](C1)[C@@]1(C)C[C@]13C(O)OC[C@]3(O)[C@H]2O` (stereo not given in full), the “redox activity (% of DA3003)” value falls from -1.28% to -11%.

Going from `COc1cc2c(cc1OC)N1C(=O)C[C@@]34C=CC[N@+]5([O-])CC[C@H]2[C@H](CC3)[C@@]145` to `CC12CC(O)C(O)C=C1c1cc(O)cc(O)c1C(=O)O2` (stereo not given), the “redox activity (% of DA3003)” value falls from 5.14% to -1.88%.

Compared with `C/C=C1/[C@H](O[C@@H]2O[C@H](CO)[C@@H](O)[C@H](O)[C@H]2O)OC=C(C(=O)OC)[C@H]1CC(=O)OCCc1ccc(O)c(O)c1`, `COc1cc(/C=C/C(=O)O[C@H]2C[C@@H]3C(C(=O)O)=CO[C@@H](O[C@@H]4O[C@H](CO)[C@@H](O)[C@H](O)[C@H]4O)[C@@H]3[C@H]2C)ccc1O` is higher in “redox activity (% of DA3003)” value: -11.8% [at 25.6 µM] for the first, -8.05% [at 25.6 µM] for the second.

Going from `O=C(OC1C=C(CO)C2C(OC3OC(CO)C(O)C(O)C3O)OC=CC12O)c1ccc(O)cc1` (stereo not given) to `CC1(O)CC(O)C2C(C(=O)O)=COC(OC3OC(CO)C(O)C(O)C3OC(=O)/C=C/c3ccc(O)cc3)C21` (stereo not given), the “redox activity (% of DA3003)” value rises from -17.7% [at 25.6 µM] to -0.461% [at 25.6 µM].

Going from `CC(C)(O)C(O)C(=O)OCc1ccc(O[C@@H]2O[C@H](CO)[C@@H](O)[C@H](O)[C@H]2O)cc1` (stereo not given in full) to `COc1cc(C[C@@]2(O)CO[C@@H](c3ccc(O[C@@H]4O[C@H](CO)[C@@H](O)[C@H](O)[C@H]4O)c(OC)c3)[C@H]2CO)ccc1O`, the “redox activity (% of DA3003)” value rises from -18.7% [at 25.6 µM] to -2.11% [at 25.6 µM].

Compared with `Cc1cc(O[C@@H]2O[C@H](COC(=O)CC(=O)O)[C@@H](O)[C@H](O)[C@H]2O)c(C(C)C)cc1O`, `O=C(/C=C/c1ccc(O)cc1)OC[C@H]1O[C@@H](O/C(=C\c2ccccc2)C(=O)O)[C@H](O)[C@@H](O)[C@@H]1O` is higher in “redox activity (% of DA3003)” value: -8.09% [at 25.6 µM] for the first, -5.33% [at 25.6 µM] for the second.

Compared with `COc1c(-c2ccc(O)cc2)cc(OC)c2c1oc1cc(O)c(OC3OC(CO)C(O)C3O)cc12` (stereo not given), `COC(=O)C1=COC(OC2OC(CO)C(O)C(O)C2O)C2C(C)C(OC(C)=O)C(OC(=O)c3ccccc3)C12` (stereo not given) is higher in “redox activity (% of DA3003)” value: 16.4% [at 25.6 µM] for the first, 17.4% [at 25.6 µM] for the second.

First: C=C1C(=O)O[C@@H]2/C=C(\C)CC/C=C(\C(=O)O[C@@H]3O[C@H](CO)[C@@H](O)[C@H](O)[C@H]3O)CC[C@@H]12
Second: O=C(CCc1ccccc1)c1c(O)c([C@@H]2O[C@H](CO)[C@@H](O)[C@H](O)[C@H]2O)c(O)c([C@@H]2O[C@H](CO)[C@@H](O)[C@H](O)[C@H]2O)c1O
The “redox activity (% of DA3003)” value of the first is higher: -8.67% [at 25.6 µM] for the first, -15.3% [at 25.6 µM] for the second.

Compared with `CO[C@@H]1[C@]2(O)C(=O)N3/C=C\C(C)(C)c4[nH]c5ccccc5c4/C=C\3C(=O)N2[C@]23[C@H](CO)C(C)(C)N2c2ccccc2[C@]13O`, `CC1(C)C=Cc2c(ccc3c2N=C2C(C)(C)[C@@H]4C[C@]56CCCN5C(=O)[C@@]4(C[C@]23O)NC6=O)O1` is lower in “redox activity (% of DA3003)” value: 5.57% [at 25.6 µM] for the first, 0.118% [at 25.6 µM] for the second.

Going from `CC1CCC2(C(=O)O)CCC3(C)C(=CCC4C5(C)C[C@@H](O)[C@@H](O)C(C)(CO)C5CCC43C)C2C1(C)O` (stereo not given in full) to `CC(=O)NC1CC(=O)C23C(=O)NC(Cc4c[nH]c5ccccc45)C2C(C)=C(C)C(O)C3/C=C/CC(C)/C=C(/C)C(O)C1O` (stereo not given), the “redox activity (% of DA3003)” value rises from 16% [at 25.6 µM] to 19.2% [at 25.6 µM].

Going from `CC(C)=CCC[C@](C)(O[C@@H]1O[C@H](CO)[C@@H](O)[C@H](O)[C@H]1O)[C@H]1CC[C@]2(C)[C@@H]1[C@H](O)CC1[C@@]3(C)CC[C@H](O)C(C)(C)C3[C@@H](O[C@@H]3O[C@H](CO)[C@@H](O)[C@H](O)[C@H]3O[C@@H]3O[C@@H](C)[C@H](O)[C@@H](O)[C@H]3O)C[C@]12C` (stereo not given in full) to `C[C@@H]1O[C@@H](OC2C(CO)OC(OCC3OC(OC(=O)[C@]45CCC(C)(C)CC4C4=CCC6[C@@]7(C)CC[C@@H](O)[C@](C)(C(=O)O)C7CC[C@@]6(C)[C@]4(C)CC5)C(O)C(O)C3O)C(O)C2O)[C@H](O)[C@H](O)[C@H]1O` (stereo not given in full), the redox activity (% of DA3003) rises from 5.49% [at 11.5 µM] to 10.6% [at 11.5 µM].
